# Bioassay records (PubChem BioAssay)
# This is a sample that favours compounds with a hit; in the whole collection about 2.3% have one here.
# aSyn rescue – alpha-synuclein toxicity inhibition in yeast | Yeast expressing alpha-synuclein, growth rescue, BacTiter-Glo, 24 h | Potency, µM (titrated, usually from 46.1 µM), for the others: at the highest dose growth rescue (activation), most hits filed as activators | 370,000 tested, 0.14% active | AID 652106; further: potency means the concentration at half of the fitted maximal effect; % of control where 0% means no effect; nearly all actives have a fitted effect of over 65% in size
#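 Rescue of yeast growth: cells expressing toxic alpha-synuclein, induced in galactose at OD600 0.02, incubated with compound 24 h at 30 C. ATP luminescence quantified growth; inhibitors of toxicity appear as activators.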
# CCT chaperon mod – modulators of cytosolic chaperonin (CCT/TRiC) activity; purified chaperonin ATPase assay, HTRF ADP detection, 30 min; activity change, % (test concentration not listed), hits read low; 360,000 tested, 0.3% active; AID 651819; in the data active means activity change below about -30%; further: on the % scale 0 is the no-effect control and ±100 the full control effect
#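 First, chaperonin was dispensed at 40 nM or 20 nM final depending on batch activity. Next, compounds were pinned at 76 uM and ATP added at 10 uM. After 30 min at 37 °C, ADP detection reagents ran 30 min at ambient temperature.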
# Abeta rescue – compounds reversing amyloid beta toxicity in yeast. yeast expressing A-beta42, growth rescue, OD600, 48 h; response scale: 0% DMSO, 100% iron-clioquinol control. Potency, µM (highest dose often 46.1 µM), most hits filed as activators. 410,000 tested, 0.063% active. AID 1347071; further: potency means the concentration at half of the fitted maximal effect; nearly all actives have a fitted effect of over 55% in size
#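 Yeast A-beta toxicity model in growth medium with pinned compounds, 48 h at 30 C; growth read as absorbance at 600 nm. Normalized to FeCl3/clioquinol equimolar mix (positive) and DMSO (negative).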
# TDP-43 yeast inh – rescues yeast growth from TDP-43 toxicity. 410,000 tested, 1.8% active. AID 652104. Potency, µM (titrated, usually from 46.1 µM), for the others: at the highest dose growth rescue (activation), actives largely listed as activators. TDP-43 expressing yeast growth rescue, BacTiter-Glo, 24 h; further: potency means the concentration at half of the fitted maximal effect; % of control where 0% means no effect; nearly all actives have a fitted effect of over 50% in size
#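 Readout is BacTiter-Glo luminescence of cell growth, so inhibitors register as activators. TDP-43-expressing yeast at OD600=0.02 in galactose medium, after raffinose pregrowth to mid-log, were incubated with compound for 24 hr at 30 deg C.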
# MmCpn inh – M. maripaludis TRiC chaperonin inhibition; 330,000 tested, 0.031% active; Potency, µM (doses to about 76.9 µM), for inactives: at the highest dose activity, negative = inhibition, usual class: inhibitors; purified Mm-Cpn ATPase, ADP Transcreener TR-FRET; further: potency means the concentration at half of the fitted maximal effect; on the % scale 0 is the no-effect control and ±100 the full control effect; nearly all actives have a fitted effect of over 80% in size
#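 Purified archaeal Mm-CPN (25nM final) preincubated 10 min at 37degC with compound, then 10uM ATP for 30 min at 37degC; ADP measured by HTRF Transcreener TR-FRET; buffer 30 mM TRIS pH 7.4, 100mM KCl, 5mM MgCl2, 1mM DTT.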
# FUS suppressor – rescues growth of FUS-expressing yeast. S. cerevisiae FUS-expressing, growth rescue, OD600, 24 h. Potency, µM (top dose mostly 76.6 µM), usual class: activators. 390,000 tested, 0.24% active. AID 1347120;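 further: potency means the concentration at half of the fitted maximal effect; plate controls were DMSO vehicle for no effect and reference control for full effect; nearly all actives have a fitted effect of over 55% in size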
#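 Read-out: OD at 600 nm after 24hr at 30C, reporting rescue of FUS-induced yeast toxicity. Cells at OD 0.005 in galactose (2%) minimal medium; compounds tested in a dilution series; CP55940 titration from 92uM final as control.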
# * hit, by the source's call; i = inactive; ? = inconclusive; · = not tested or not shown; [ ] = dose if it differs, or a comment. Unless noted, the call rests on the fitted dose curve; in most records, active means well fitted curve in the direction sought with a large enough effect; inconclusive means small, poorly fitted or top-dose-only effect, or another doubt; inactive means no such curve, though single readings can be large; an effect the other way counts as inactive or inconclusive.
SMILES,aSyn rescue,CCT chaperon mod,Abeta rescue,TDP-43 yeast inh,MmCpn inh,FUS suppressor
Cc1cccc(C(O)C(O)c2cccc(C)n2)n1 (stereo not given),-8.5%,-84.6*,i,-17.0%,·,i
N#CCCSc1nc(N2CCOCC2)c2c(c1C#N)CCCC2,14.9%,2.7,i,17.8µM*,?,i
COc1ccc(C2=CC(=O)CC(c3ccccc3)C2)cc1 (stereo not given),9.9%,-0.8,i,17.8µM*,1.3%,i
COC(=O)[C@@]12CCCCC3=C1N(CCC3)C(=O)[C@H]2CC(=O)NCC12CC3CC(CC(C3)C1)C2,·,·,·,·,·,i
Cc1ccc2c(/C=C/c3ccc(N(C)C)cc3)ccnc2c1,-14.1%,·,·,·,·,·
Cc1cc(C)c2c(N)c(C(=O)c3ccccc3)oc2n1,1.0%,1.5,i,-22.8%,·,i
CCn1c2ccccc2c2cc(/C=N/NC(=O)c3ccccc3)ccc21,5.3%,0.0,i,11.2µM*,-6.0%,?
c1ccc(-c2nc(NC3CC3)nc(-n3ccnc3)n2)cc1,3.5%,-1.2,i,5.01µM*,-0.6%,i
Cc1ccc(CNC(=O)CSc2nc3ccsc3c(=O)n2Cc2ccccn2)cc1,-7.8%,1.2,i,21.1%,-0.8%,i
Cc1ccn2c(Nc3ccccc3)c(-c3ccccn3)nc2c1,1.4%,-37.2*,i,9.6%,0.5%,i
Cc1ccc(Nc2ncnc3c2cnn3-c2ccccc2)c(C)c1,3.2%,·,i,35.5µM*,·,i
Cc1ccc(CSC2=Nc3ccccc3C3=NC(CCC(=O)NCc4cccs4)C(=O)N23)cc1 (stereo not given),·,·,i,-0.8%,·,i
Cc1ccc(N(C)C(=O)N2CCN(S(=O)(=O)c3ccc(C)c(C)c3)CC2)cc1,-11.2%,-0.9,i,-20.8%,0.4%,i
O=C(Nc1ccc2c(c1)OCO2)c1cc(C2CCCCN2C(=O)CCCc2ccccc2)on1 (stereo not given),7.2%,2.4,i,35.5µM*,·,i
NC(=O)[C@H](Cc1cc2ccccc2s1)NC(=O)[C@@H]1CC2(CC(c3cccc(NC(=O)[C@@H]4CCC(=O)N4)c3)=NO2)CN1C(=O)/C=C/Sc1ccccc1 (stereo not given in full),1.7%,-3.0,i,0.4%,-10.9%,28.2µM*
c1ccc(C(NCc2cccnc2)(c2ccccc2)c2ccccc2)cc1,25.3%,·,·,·,·,·
CC(=O)NC(c1ccccc1)c1nc(-c2cccs2)cs1 (stereo not given),1.7%,1.0,i,15.8µM*,·,i
CC(=O)c1ccc(NC(=O)c2ccc(CSc3ccccc3)o2)cc1,-6.5%,0.8,i,15.8µM*,0.6%,i
CCc1ccc2oc(-c3cc(NC(=O)c4cccs4)ccc3Cl)nc2c1,-7.6%,·,i,17.8µM*,·,i
O=C(NCCc1c[nH]c2ccccc12)OCc1cn(Cc2cccc(C(F)(F)F)c2)nn1,·,·,·,·,·,i
Cc1ccc(S(=O)(=O)N2CN(Cc3ccco3)c3nc4ccccc4nc32)cc1C,5.0%,-3.5,i,-21.6%,-4.7%,i
Cc1onc(C(=O)N2CCN(C(c3ccccc3)c3ccccc3)CC2)c1Br,·,·,·,·,·,i
CC(I)CCC(C)[n+]1cccc(I)c1 (stereo not given),-1.9%,·,·,·,·,·
COc1ccc(OC)c2sc(N3CCN(C(=O)C4CC4)CC3)nc12,·,·,i,0.0%,·,i
O=C(COC(=O)c1cc(F)c(F)cc1Cl)NC1CC1,-3.1%,-2.9,i,16.6%,0.6%,i
SMILES,aSyn rescue,CCT chaperon mod,Abeta rescue,TDP-43 yeast inh,MmCpn inh,FUS suppressor
Cn1c(-c2c(N)n(CCc3ccccc3)c3nc4ccccc4nc23)nc2ccccc21,-16.8%,-0.8,i,7.4%,-4.1%,?
CCOc1ccccc1C(=O)Nc1cccc(-c2ccc(N3CCOCC3)nn2)c1,7.2%,0.3,?,15.8µM*,-3.3%,i
CCn1c(SCC(=O)NN=Cc2c[nH]c3ccccc23)nc2ccccc21,·,·,·,·,·,i
O=C(Nc1ccccc1Oc1ccccc1)c1cccc([N+](=O)[O-])c1,?,-9.3,i,14.1µM*,-1.2%,i
CCOC(=O)CSc1nc2ccccc2c(=O)n1-c1cccc(C)c1,·,·,i,22.4%,·,i
O=C(C1CCC(=O)N(C2CCCCCC2)C1)N1CCN(c2ccccc2Cl)CC1 (stereo not given),9.7%,0.0,·,35.5µM*,-3.8%,?
O=C(c1ccccc1Cc1ccccc1)N1CCN(S(=O)(=O)c2ccccc2Br)CC1,?,-0.2,i,12.6µM*,0.5%,i
Cc1ccc(-c2ccc(CN3C(C)C(=O)N(Cc4cn(CCC5OCCO5)nn4)CCS3(=O)=O)cc2)cc1 (stereo not given),5.0%,2.2,i,25.2%,·,?
CC1(C(=O)Nc2ccc(F)cc2F)CCN1C(=O)Cc1ccccc1Cl (stereo not given),7.7%,-0.3,i,0.0%,·,i
Cc1ccccc1CSCCNS(C)(=O)=O,0.7%,-1.1,i,-6.4%,0.4%,i
Cc1sc2ncnc(N(C)Cc3cccs3)c2c1C,11.9%,-3.5,i,12.6µM*,-1.7%,i
COc1ccc2nc3cccc(OC)c3nc2c1,6.5%,-2.8,?,22.4µM*,-4.4%,i
Cc1cc(C)c(S(=O)(=O)NCCc2ccccc2)c(C)c1,20µM*,-0.4,i,3.9%,-0.3%,i
COc1cc2c(NC3CCN(C(C)C)CC3)nc(N3CCCN(C)CC3)nc2cc1OCCCN(C)C,-1.0%,·,·,·,·,·
CC1(C)CC(c2csc(N)n2)CCO1 (stereo not given),-5.9%,-39.2*,i,-15.7%,-1.4%[15.4 µM],i
CN(C)c1ccc(CNC(=O)c2cc3cc(S(=O)(=O)N4CCCCC4)ccc3n2C)cc1,·,·,i,-2.4%,·,8.91µM*
CCC(=O)NNC(=S)NC(=O)c1ccc(C)cc1,?,-2.1,?,20µM*,-2.7%,i
COc1cc(OC)c2c(-c3ccccc3)cc(=O)oc2c1,1.0%,-3.4,i,5.8%,0.3%,i
Cc1cc(C)cc(NC(=O)N2CCC(CN3CCc4ccccc4C3)CC2)c1,·,·,i,2.0%,·,i
Cc1ccc(Oc2ncnc(N)c2[N+](=O)[O-])cc1C,5.8%,1.5,i,11.2µM*,0.5%,i
Cc1ccc(-c2csc3nc[nH]c(=S)c23)cc1,8.8%,-0.4,i,17.8µM*,2.4%,i
CC1=Nc2ccccc2/C1=C/c1ccc(N(C)C)cc1,27.9%,·,·,·,·,·
COc1cccc(CNS(=O)(=O)c2c(C(=O)N3CCC(C)CC3)c(C)n(C)c2C)c1,·,·,i,0.0%,·,i
O=C(CSc1nccn1Cc1ccc(F)cc1)Nc1nc2ccccc2s1,20µM*,·,?,?,·,i
Cc1cccc(OC[C@@H](O)CN2CCC(C(O)(c3ccccc3)c3ccccc3)CC2)c1,·,·,·,·,·,i
CCc1nn2c(=O)cc(COC(=O)c3cccc(NC(=O)COc4ccccc4F)c3)nc2s1,·,·,i,-8.3%,·,?
